Test results as given in PubChem BioAssay (NCI).
“And” between values parts separate entries of the source, which are not always exact repeats. Equal entries are not always repeated. This is part of a sample that, as a whole, favours compounds with a hit. Of some 83,000 tested, about 20% had one in any assay.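 Results are percent growth after 48 hours of single-concentration exposure. 100 means growth as in untreated cells, lower positive values show inhibition; negative values down to -100 show cell death.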 A number with no mark means an inactive call. The source made the active and inactive calls. Rule for the calls: active = growth percent below 10; inactive = the rest.

Key:
Assay in all cases: NCI-60 one-dose screen, 48 h (100 = growth as untreated, 0 = no growth, -100 = all killed)
Details in all cases: 10 µM unless noted
NCI-H23 lung = system: NCI-H23 lung
NCI-H226 lung = system: NCI-H226 lung
NCI-H322M lung = system: NCI-H322M lung
HOP-62 NSCLC = system: HOP-62 NSCLC
NCI-H460 lung = system: NCI-H460 lung
HOP-92 NSCLC = system: HOP-92 NSCLC
NCI-H522 lung = system: NCI-H522 lung
A549/ATCC NSCLC = system: A549/ATCC NSCLC
786-0 renal = system: 786-0 renal
COLO 205 colon = system: COLO 205 colon
DU-145 prostate = system: DU-145 prostate
K-562 leukemia = system: K-562 leukemia
MALME-3M melanoma = system: MALME-3M melanoma
MDA-MB-231 breast = system: MDA-MB-231 breast
RXF 393 renal = system: RXF 393 renal
SF-268 CNS = system: SF-268 CNS
SF-295 CNS = system: SF-295 CNS
SF-539 CNS = system: SF-539 CNS
UACC-257 melanoma = system: UACC-257 melanoma
M14 melanoma = system: M14 melanoma

Row | Compound | growth (NCI-H23 lung) | growth (NCI-H226 lung) | growth (NCI-H322M lung) | growth (HOP-62 NSCLC) | growth (NCI-H460 lung) | growth (HOP-92 NSCLC) | growth (NCI-H522 lung) | growth (A549/ATCC NSCLC) | growth (786-0 renal) | growth (COLO 205 colon) | growth (DU-145 prostate) | growth (K-562 leukemia) | growth (MALME-3M melanoma) | growth (MDA-MB-231 breast) | growth (RXF 393 renal) | growth (SF-268 CNS) | growth (SF-295 CNS) | growth (SF-539 CNS) | growth (UACC-257 melanoma) | growth (M14 melanoma)
1 | Nc1ccc(-c2ccc(N)c(Br)c2)cc1Br | 53.9% | 56.9% | 77.3% | 55.4% | 44.3% | 41.8% | 57% | 42.2% | 52.9% | 82.6% | 68.1% | 22.4% | 55.4% | 51.8% | 57.5% | 44.3% | 62.8% | 29.5% | 78.1% | 26.9%
2 | Cc1oc2c(Cc3ccc(NC(=O)c4ccc(Cl)cc4)cc3)ncnc2c1C(=O)NO | 97.2% | 86.4% | 93.1% | 101% | 97.3% | 125% | 70.7% | 88.5% | 95% | 107% | 105% | 78.3% | 93.9% | 108% | 97.6% | 97.6% | 95.3% | 104% | 84% | 99.6%
3 | COc1ccc(C(CC(=O)c2ccc3c(c2)OCO3)C(=O)O)cc1OC (stereo not given) | 104% and 96.7% | 110% | 107% and 96.1% | 106% and 104% | 102% and 112% | 108% and 101% | 88.6% and 78.1% | 92.6% and 98% | 111% and 98.6% | 122% and 107% | 121% and 106% | 119% and 90.1% | 114% and 90.3% | 128% and 113% | 115% and 106% | 111% and 97.7% | 86.9% and 81.9% | 126% and 104% | 91.5% and 106% | 115% and 103%
4 | COc1ccc2nc3cc(Cl)ccc3c(NCCCNCCC(C)O)c2c1 (stereo not given) | -48.8% (active) | -3.4% (active) | -24.8% (active) | -8.19% (active) | -53.5% (active) | -23.7% (active) | -34.3% (active) | -17.6% (active) | -49.5% (active) | -77.7% (active) | -16.2% (active) | -18.1% (active) | -76.1% (active) | -47.5% (active) | -67.6% (active) | -25.9% (active) | -11.9% (active) | -56.9% (active) | -83.9% (active) | -82% (active)
5 | Clc1ccc(Nc2nc(Nc3ccc(Cl)cc3)nc(Nc3ccc(-c4cc(-c5cccc(Cl)c5)on4)cc3)n2)cc1 | 88.1% | 99.9% | 85.2% | 115% | 96.1% | 60.4% | 88.5% | 91.3% | 94.6% | 90.9% | 110% | 85.9% | 128% | 81.3% | 39.3% | 87.7% | 102% | 102% | 108% | 94.8%
6 | Fc1ccc(NC(c2ccc(F)cc2)C2CCN(CCCCc3ccccc3)CC2)cc1 (stereo not given) | 43.7% | 74.4% | 60.9% | 71.4% | 1.45% (active) | 29.1% | 53.6% | 52.3% | 35.8% | -56.5% (active) | 19.3% | -29.1% (active) | 32.6% | 6.83% (active) | 10.9% | 44.2% | 34.6% | 40.5% | 60.7% | 24.7%
7 | O=C(/C=C/c1cccs1)Nc1ncc(Cc2ccc(Cl)c(Cl)c2)s1 | 91.4% | 86% | 76.5% | 61.5% | 48% | 78.1% | 38.9% | 59.4% | 75.2% | 51.4% | 59.5% | 35.2% | 53.1% | 82.9% | 72.8% | 67.9% | 30.2% | 65.1% | 90.8% | 29%
8 | N#CSc1c[nH]c2ccc(/C=C/C(=O)/C=C(/C=C/c3ccc4[nH]cc(SC#N)c4c3)OB(F)F)cc12 | -28.3% (active) | -66.1% (active) | 94.9% | 14.7% | 3.07% (active) | -74.1% (active) | -69.7% (active) | 4.65% (active) | -46.5% (active) | -63.9% (active) | 1.62% (active) | -27.2% (active) | -32.6% (active) | -35.9% (active) | -64.4% (active) | 2.42% (active) | 35.7% | -13.2% (active) | -29.8% (active) | -39.9% (active)
9 | COc1cc(/C=C2\CCC/C(=C\c3cc(CN4CCCC4)c(O)c(OC)c3)C2=O)cc(CN2CCCC2)c1O | 38.4% | 75.1% | 44.3% | 102% | 6.28% (active) | 10.5% | 46.1% | 43.7% | -4.39% (active) | -45.7% (active) | 2.36% (active) | 11.1% | 81.6% | 12.5% | 10.6% | 35.3% | 62.5% | 23% | 86.6% | 19.6%
